Source: PubChem BioAssay (National Center for Advancing Translational Sciences (NCATS))
Luciferase inh = Firefly luciferase inhibition profiling of diverse chemical library using quantitative high-throughput screening | AID 1347043, 2019 | 76,000 compounds, 2.5% hits | Luciferin 4-monooxygenase (Photinus pyralis), P08659 | Potency, µM (titrated, usually from 115 µM), usual class: inhibitors | purified P. pyralis luciferase, luminescence, biochemical; further: nearly all actives have a fitted effect of over 65% in size
Target sequence (P08659 whole entry, looked up): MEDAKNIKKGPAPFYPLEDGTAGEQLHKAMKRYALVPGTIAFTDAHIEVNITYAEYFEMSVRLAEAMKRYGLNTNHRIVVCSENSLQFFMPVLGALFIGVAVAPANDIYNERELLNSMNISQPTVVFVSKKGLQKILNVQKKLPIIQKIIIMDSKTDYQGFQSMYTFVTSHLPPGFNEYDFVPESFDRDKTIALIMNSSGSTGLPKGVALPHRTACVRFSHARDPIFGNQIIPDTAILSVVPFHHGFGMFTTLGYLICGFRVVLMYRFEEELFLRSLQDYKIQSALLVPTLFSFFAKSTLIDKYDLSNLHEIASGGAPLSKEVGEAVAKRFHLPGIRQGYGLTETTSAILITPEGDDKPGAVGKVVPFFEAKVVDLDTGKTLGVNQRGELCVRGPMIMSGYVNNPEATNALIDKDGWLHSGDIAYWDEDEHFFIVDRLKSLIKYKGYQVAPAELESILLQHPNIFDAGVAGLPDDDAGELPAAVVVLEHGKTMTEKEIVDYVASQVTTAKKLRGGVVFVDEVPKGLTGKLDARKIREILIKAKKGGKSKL
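Inhibitors were tested against purified firefly luciferase in a biochemical, low-substrate format (both substrates at 10uM) and luminescence measured with a CCD imager.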
HEK cytotox = Cytotoxic Profiling in HEK 293 Cell Line of Diverse Libraries Using Quantitative High-Throughput Screening; HEK 293 viability, ATP luminescence (CellTiter-Glo), 48-72 h; Potency, µM (titrated, usually from 115 µM), without a hit: top-dose activity change, negative = cytotoxicity, usual class: inhibitors; 94,000 compounds, 6.6% hits; AID 1345083, 2018; further: nearly all actives have a fitted effect of over 60% in size
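Cytotoxicity was scored by loss of ATP-coupled luminescence (CellTiter-Glo) in HEK 293 cells. Compound treatment ran 48 or 72 hr at 37 degree Celsius, 5% CO2, 95% humidity.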
GPT2 inh = Primary qHTS assay for inhibitors of Glutamate pyruvate transaminase 2 (GPT2) | Recombinant GPT2, coupled pyruvate oxidase/HRP Amplex Red fluorescence | AID 1671188, 2021 | Alanine aminotransferase 2 (Homo sapiens), Q8TD30 | 100,000 compounds, 0.25% hits | Potency, µM (series often up to 57.7 µM), for inactives: at the highest dose activity change, negative = inhibition, actives largely listed as inhibitors; further: nearly all actives have a fitted effect of over 60% in size
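Fluorescence read-out: pyruvate from GPT2 turnover coupled to pyruvate oxidase, HRP and Amplex Red (0.2mM ThPP, 0.2U/mL PO and HRP, 50uM Amplex final). Substrates 250uM a-KG, 2mM L-alanine; enzyme 10ng/uL; 30 min RT.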
hNpr1 antagonist = Natriuretic polypeptide receptor (hNpr1) antagonism - Primary qHTS; Atrial natriuretic peptide receptor 1 (Homo sapiens), P16066; HEK293 hNpr1 GloSensor cGMP, ANP-stimulated luminescence; Potency, µM (top dose mostly 46.3 µM), inactives show at the top dose activity change, negative = inhibition, most hits filed as inhibitors; 76,000 compounds, 1.6% hits; AID 1347048, 2019; calls by dose curve; further: nearly all actives have a fitted effect of over 60% in size
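HEK293 cells stably expressing human Npr1 and cGMP GloSensor pGS-40F, loaded 2 h with 2% GloSensor reagent, given compound 30 min at room temperature. Luminescence read before and 20 min after 0.1 nM hNppA.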
3T3 cytotox = Cytotoxic Profiling in NIH 3T3 Cell Line of Diverse Libraries Using Quantitative High-Throughput Screening. Potency, µM (titrated, usually from 96.7 µM), inactives show at the highest dose activity change, negative = cytotoxicity, most hits filed as inhibitors. 94,000 compounds, 4.3% hits. AID 1345082, 2018. NIH 3T3 viability, CellTiter-Glo ATP luminescence, 48-72 h; further: nearly all actives have a fitted effect of over 55% in size
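NIH 3T3 cells at 400 cells/well received 23 nL of compound by pintool and were incubated 48 or 72 h at 37 °C. Viability was read as ATP-coupled CellTiter-Glo luminescence.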
Starred values were filed as active, the others as inactive; [ ] = another dose, or the depositor's remark. Shown are actives, neighbours in structure and some others; about 10% of the full set was active somewhere. Unless noted, the call rests on the fitted dose curve; in most records, active means well fitted curve in the direction sought with a large enough effect; inconclusive means small, poorly fitted or top-dose-only effect, or another doubt; inactive means no such curve, though single readings can be large; an effect the other way counts as inactive or inconclusive. On the % scale 0 is the no-effect control and ±100 the full control effect; potency means the concentration at half of the fitted maximal effect.

Cc1c2oc3c(C)ccc(C(=O)NC4C(=O)NC(C(C)C)C(=O)N5CCCC5C(=O)N(C)CC(=O)N(C)C(C(C)C)C(=O)OC4C)c3nc-2c(C(=O)NC2C(=O)NC(C(C)C)C(=O)N3CCCC3C(=O)N(C)CC(=O)N(C)C(C(C)C)C(=O)OC2C)c(N)c1=O (centres undefined) was read as GPT2 inh 0.1%.
Screening COc1cccc(CN2CCC3(COc4ccccc4C(=O)N3)C2)c1 (centres undefined) returned Luciferase inh inactive, HEK cytotox 89.1µM*, GPT2 inh 3.9%[88.5 µM], hNpr1 antagonist -20.5%[70.6 µM] and 3T3 cytotox 39.8µM*.
Screening COc1cccc(CNC(=O)C2CCCCC(=O)N2Cc2ccccc2)c1 (centres undefined) returned HEK cytotox -20.3%, GPT2 inh inactive and 3T3 cytotox -19.3%.
`O=C(c1ccccc1-c1ncc[nH]1)N1CCOC(c2ccc(Cl)cc2)C1` (centres undefined) gave Luciferase inh inactive, HEK cytotox inconclusive, GPT2 inh -7.4%, hNpr1 antagonist inconclusive and 3T3 cytotox -22.1%.
`O=C1c2cnc(-c3ccc(CO)cc3)nc2OCCN1Cc1ccc(F)cc1F` gave Luciferase inh inconclusive, HEK cytotox 89.1µM*, GPT2 inh -3.5%[88.5 µM], hNpr1 antagonist -16.0%[70.6 µM] and 3T3 cytotox inconclusive.
Screening O=C(Nc1ccc2ncnc(N3CCCC3)c2c1)c1ccc(F)c(F)c1 returned Luciferase inh inactive, HEK cytotox inconclusive, GPT2 inh -4.0%, hNpr1 antagonist -21.2% and 3T3 cytotox 35.5µM*.
`COc1cc(-c2noc(-c3nc(-c4ccccc4)no3)n2)cc(OC)c1OC` gave Luciferase inh inactive, HEK cytotox -3.0%, GPT2 inh inactive, hNpr1 antagonist -1.1% and 3T3 cytotox inactive.
CC(NC(=O)C1CN(C(C)C)C(=O)N1)c1ccc(F)cc1 (centres undefined) was read as HEK cytotox -8.0%[172 µM], GPT2 inh -0.1%[88.5 µM] and 3T3 cytotox -12.4%[138 µM].
O=C(C[C@@H]1CCNC[C@@H]1Cc1cc(-c2ccccc2)on1)N1CCOCC1 was read as Luciferase inh inactive, HEK cytotox -0.9%[172 µM], GPT2 inh inactive, hNpr1 antagonist 1.2%[70.6 µM] and 3T3 cytotox -1.4%[174 µM].
CC1CCC2(CC1)OCC(C(=O)NCc1ccccc1)N2C(=O)c1cccc(Cl)c1 (centres undefined) was read as Luciferase inh inactive, HEK cytotox inconclusive, GPT2 inh inactive, hNpr1 antagonist -8.6% and 3T3 cytotox inconclusive.
For COCCOc1ccc2c(n1)CCN(C(=O)c1ccncc1)C2 the results were Luciferase inh inactive, HEK cytotox 11.8%, GPT2 inh inactive, hNpr1 antagonist 0.1% and 3T3 cytotox -15.0%.
For COc1ccc(-c2ccc3ncc(Nc4ccc(OC)c(OC)c4)n3n2)cn1 the results were Luciferase inh inconclusive, HEK cytotox inconclusive, GPT2 inh -14.0%[88.5 µM], hNpr1 antagonist -14.8%[70.6 µM] and 3T3 cytotox inconclusive.
COc1ccc(-c2cc(N3CCCC(NC(=O)c4cccc(NC(C)=O)c4)C3)n[nH]2)cc1 (centres undefined) was read as Luciferase inh 28.2µM*, HEK cytotox inconclusive, GPT2 inh inconclusive, hNpr1 antagonist -5.5% and 3T3 cytotox inconclusive.
`CC(=O)c1cc(CC(=O)N[C@@H]2COCC[C@@H]2OCc2ccccc2)cs1` gave Luciferase inh inactive, HEK cytotox 2.9%, GPT2 inh inactive, hNpr1 antagonist 0.3% and 3T3 cytotox 2.5%.
Screening COc1cc(OC)cc(-c2onc(C)c2C(=O)NCCC(c2ccccc2)c2ccccc2)c1 returned Luciferase inh inactive, HEK cytotox 39.8µM*, GPT2 inh -0.9%, hNpr1 antagonist -3.3% and 3T3 cytotox inconclusive.
Screening Cc1ccc(-n2c(C3CCN(C(=O)COc4ccc(Cl)cc4)CC3)n[nH]c2=O)cc1 returned Luciferase inh inactive, HEK cytotox -4.7%, GPT2 inh -8.5%, hNpr1 antagonist 7.0% and 3T3 cytotox 2.82µM*.
Screening O=C1CC2(CCN(Cc3cccnc3)CC2)Oc2cc(Cl)ccc21 returned Luciferase inh 25.1µM*, HEK cytotox inconclusive, GPT2 inh inactive, hNpr1 antagonist 0.0% and 3T3 cytotox inconclusive.
Screening O=C1CC2(CCN(C(=O)c3ccc4c(c3)OCO4)CC2)CN1CC1CCCO1 (centres undefined) returned Luciferase inh inactive, HEK cytotox -13.8%, GPT2 inh -19.8%, hNpr1 antagonist -8.8% and 3T3 cytotox -23.2%.
Screening CC(=O)Nc1ccc(C(=O)NC[C@@H]2C=C(C)[C@H](Cc3nnc(-c4ccccc4F)o3)C[C@H]2C(C)C)cc1 returned Luciferase inh inactive, HEK cytotox 28.2µM*, GPT2 inh -6.9%, hNpr1 antagonist -4.0% and 3T3 cytotox inconclusive.
For O=c1c2nc(-c3ccncc3)ccc2ncn1-c1ccccc1 the results were Luciferase inh inactive, HEK cytotox -3.1%[172 µM], GPT2 inh inactive, hNpr1 antagonist 2.8%[70.6 µM] and 3T3 cytotox inconclusive.
CCN1C(=O)C2CC3(CCN(S(=O)(=O)c4cnn(CC)c4)CC3)CN2C1=O (centres undefined) was read as Luciferase inh inactive, HEK cytotox -5.8%, GPT2 inh 1.4%, hNpr1 antagonist 0.3% and 3T3 cytotox -2.1%.
C=CCNC(=O)[C@@H]1Cc2cn(Cc3cc(C)on3)c3cccc(c23)[C@H](CC(C)C)N1 was read as Luciferase inh inactive, HEK cytotox 70.8µM*, GPT2 inh 0.3%[88.5 µM], hNpr1 antagonist 0.8%[70.6 µM] and 3T3 cytotox 79.4µM*.
For Cc1ccc(CN2CCN(c3nc(C)ccc3C#N)CC2CCO)cc1 (centres undefined) the results were Luciferase inh inactive, HEK cytotox inconclusive, GPT2 inh inactive, hNpr1 antagonist -3.1% and 3T3 cytotox -26.3%.
For CN(C)c1ccc2ncc(Nc3cccc(C(F)(F)F)c3)n2n1 the results were Luciferase inh inactive, HEK cytotox inconclusive, GPT2 inh inactive, hNpr1 antagonist 6.2%[70.6 µM] and 3T3 cytotox inconclusive.
`O=C(Cn1ccn2nc(-c3ccccc3)c(CO)c2c1=O)Nc1cccc(Br)c1` gave Luciferase inh inactive, HEK cytotox inconclusive, GPT2 inh inactive, hNpr1 antagonist -20.5% and 3T3 cytotox -25.5%.
For COc1cccc(CNC(=O)CNC(=O)c2ccc(-c3cnc4ccccc4c3)cc2)c1 the results were HEK cytotox inconclusive, GPT2 inh 0.5% and 3T3 cytotox -15.2%.
Screening COc1ccc(Nc2cnc3ccc(-c4ccccc4)nn23)cn1 returned Luciferase inh inconclusive, HEK cytotox 44.7µM*, GPT2 inh inconclusive, hNpr1 antagonist -2.9%[70.6 µM] and 3T3 cytotox 39.8µM*.
